# Compound activity as filed in PubChem.
# In the library only some 7.7% were active in any assay of this set; here they are far more common.
# Tb PYK inh: qHTS of Trypanosoma Brucei Inhibitors | Potency, µM (top dose mostly 76.8 µM), inactives show top-dose activity, negative = inhibition, hits mostly inhibitors | pyruvate kinase (Trypanosoma brucei), Q57TT1 | 410,000 tested, 0.12% active | TbPYK enzyme, Kinase-Glo Plus ATP luminescence, 45 min | AID 624173, 2012; also: potency is read from the fitted curve at half-maximal effect; nearly all actives have a fitted effect of over 50% in size
#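 Luminescent Kinase-Glo Plus end-point after 45 min room-temperature reaction of T. brucei pyruvate kinase started with 130 uM ADP (final). Buffer TEA 50 mM pH 7.2 with KCl, MgCl2, BSA, Tween-20; titration-based qHTS with fitted concentration-effect curves.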
# HCMV antiviral: qHTS Assay for inhibitors of the human cytomegalovirus (HCMV); HFF cells, HCMV-luciferase reporter, 72 h; stronger effect = lower value; activity change, negative = inhibition, % at 57.5 µM; 410,000 tested, 4.5% active; AID 1259415, 2018; in the data active = activity change below about -60%; inconclusive = no clear call, values can overlap the other calls; inactive = above about -39%
#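 After 16 h attachment at 37C, HFF cells received test compound and HCMV-luciferase (1 PFU/cell); reporter luminescence read 72 h later, data normalized against buffer-only and known inhibitor Salinomycin.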
# RE007 growth inh: qHTS Assay for Inhibitors of the HIV-1 protein Vpr; S. pombe RE007 Vpr strain, BacTiter-Glo ATP luminescence, 24 h; Potency, µM (series often up to 92.2 µM), without a hit: at the highest dose activity change, negative = less growth, actives largely listed as inhibitors; 360,000 tested, 0.21% active; AID 651644, 2012; active = well fitted falling curve with a large enough effect; inconclusive = small, poorly fitted or top-dose-only effect; inactive = no such curve, though single readings can be large or run the other way; also: potency is read from the fitted curve at half-maximal effect; nearly all actives have a fitted effect of over 50% in size
#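 Fission yeast RE007 carrying one integrated HIV-1 vpr copy, seeded at OD 0.01 in PMG+AL medium with 23 nL pinned compound. Grown 24 h at 30 degrees; viability read by BacTiter-Glo luminescence after 5 min.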
# FMDV antiviral: High Throughput Screening for Foot and Mouth Disease Virus Antivirals; Potency, µM (doses to about 57.9 µM), inactives show at the highest dose activity change, negative = inhibition, hits mostly inhibitors; FMDV antiviral cell-based qHTS; 410,000 tested, 1.2% active; calls by dose curve; tested in HEK293T cells; also: read-out not given here; potency is read from the fitted curve at half-maximal effect; nearly all actives have a fitted effect of over 45% in size
# FBPA Giardia inh: qHTS Assay for Inhibitors of Fructose-1,6-bisphosphate Aldolase from Giardia Lamblia; AID 2451, 2010; Potency, µM (titrated, usually from 59.6 µM), for the others: top-dose activity, negative = inhibition, usual class: inhibitors; purified Giardia FBPA; A8B2U2; 290,000 tested, 0.71% active; also: potency is read from the fitted curve at half-maximal effect; nearly all actives have a fitted effect of over 55% in size
# Target sequence (A8B2U2 whole entry, looked up): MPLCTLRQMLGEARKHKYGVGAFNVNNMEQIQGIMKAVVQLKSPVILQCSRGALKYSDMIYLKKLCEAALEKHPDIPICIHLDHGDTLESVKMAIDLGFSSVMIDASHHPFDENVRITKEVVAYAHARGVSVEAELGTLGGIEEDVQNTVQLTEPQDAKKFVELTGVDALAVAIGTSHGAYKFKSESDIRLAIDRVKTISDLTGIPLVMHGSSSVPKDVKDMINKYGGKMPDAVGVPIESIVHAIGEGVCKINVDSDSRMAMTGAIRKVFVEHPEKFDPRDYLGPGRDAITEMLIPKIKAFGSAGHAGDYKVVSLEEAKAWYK
#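 Giardia FBPA (40 nM reagent) was preincubated 10 min at RT with compound (up to 57.5 uM final), then substrate plus GAPDH/TPI/NAD/arsenate coupling system with diaphorase/resazurin was added; resorufin fluorescence (525/598 nm) was read after 20 min.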
# Sm TGR block: qHTS Assay for the Inhibitors of Schistosoma Mansoni Peroxiredoxins; Schistosoma mansoni thioredoxin glutathione reductase (TGR), Q962Y6; purified TGR, DTNB reduction, TNB absorbance 405 nm; Potency, µM (doses to about 114 µM), for the others: top-dose activity change, negative = inhibition, actives largely listed as inhibitors; 360,000 tested, 3% active; AID 485364, 2010; also: potency is read from the fitted curve at half-maximal effect; nearly all actives have a fitted effect of over 60% in size
#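 TGR 20 nM + NADPH 100 uM (dispensed conc.), cpd preinc 15 min RT; start with NADPH (500 uM addition) then DTNB (15 mM addition). Kinetic TNB absorbance, 405 nm filter. Four-parameter Hill fit across titration.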
# The depositor's hits bear a star; ? = inconclusive; · = no result shown; [ ] = remark or other dose. Unless noted, calls follow the shape of the dose curve; as a rule, active = well fitted curve in the direction sought with a large enough effect; inconclusive = small, poorly fitted or top-dose-only effect, or another doubt; inactive = no such curve, though single readings can be large; an effect the other way counts as inactive or inconclusive. % is scaled to controls: 0 for no effect and ±100 for the full control effect.
SMILES,Tb PYK inh,HCMV antiviral,RE007 growth inh,FMDV antiviral,FBPA Giardia inh,Sm TGR block
COc1ccc2c(c1)-c1nc(-n3ncc(C(=O)N(C)CC4CCCN(C)C4)c3C3CC3)ncc1CC2 (stereo unspecified),·,·,·,-0.3%,·,·
COc1c(CC=C(C)C)cc(C2CC(=O)c3c(O)cc(O)cc3O2)cc1CC=C(C)C (stereo unspecified),-1.6%,-69.0*,-3.0%,?,-15.6%,6.5%
CC(=O)Nc1ccc(S(=O)(=O)N(CC(=O)O)Cc2ccccc2)cc1,1.3%,-39.0,16.7%,-22.4%,15.4%,6.5%
Cc1c(C(=O)NCCN2CCOCC2)cnn1-c1nccc(-c2cc3ccccc3o2)n1,·,·,·,-20.6%,·,·
CC(C)Cn1c(N)c(C(=O)COC(=O)c2ccc(Cl)cc2)c(=O)n(C)c1=O,5.3%,?,-19.4%,-20.1%,-7.2%,32.6%
COc1cccc(/C=C2\SC(=S)N(CCC(=O)N3CCCCC3)C2=O)c1,-0.3%,?,0.6%,13.0%,-0.9%,4.4%
CN(C)C(=O)c1ccc2c(c1)N(CC(=O)NCc1ccc(F)cc1)C(=O)C1CCCCN21 (stereo unspecified),7.1%,-4.0,·,18.4%,·,-1.3%
COc1cc2ccccc2cc1C(=O)N1CCN(c2nc3ccc(F)cc3s2)CC1,-11.7%,-64.4*,·,?,·,6.2%
O=C(Cn1c2ncccc2c(=O)n1-c1ccccc1)Nc1ccc(F)c(F)c1,4.3%,-8.7,·,-5.9%,·,41.2%
CNC(=S)NCCCCc1cnc[nH]1,·,·,·,-16.3%,11.2µM*,·
CCCn1c(C)nc2c(N3CCC(N4CCN(C)CC4)CC3)nc(C)nc21,·,·,·,·,2.9%,·
COC(=O)C1OC(=O)C2OC23[C@]2(C)C(O)CC4C(C)(C)C(OC(C)=O)CC(OC(C)=O)[C@@]4(C)C2CC[C@@]13C (stereo partly specified),·,·,·,-8.7%,-0.7%,·
COc1ccc(C(=O)NCc2nc(-c3ccccc3NC(=O)c3cc(C)oc3C)oc2C)cc1F,·,·,·,2.8%,·,·
Cc1ccc(/C=C/C(=O)Nc2nccs2)o1,?,112.4,5.1%,-14.8%,?,28.2µM*
Cc1cc(C)c(NC(=O)Cc2csc(C)n2)c(Cl)c1,0.2%,-60.8*,·,5.4%,·,1.6%
O=C(CC1OC(=O)c2ccccc21)Nc1ccccc1N1CCOCC1 (stereo unspecified),4.3%,-28.8,-12.7%,-23.1%,5.2%,-7.2%
COc1cc(=O)n2c(c1C(=O)N(C)Cc1nonc1C)CCN(C(=O)c1cc(C)ccc1C)CC2,·,·,·,-9.2%,·,·
CCN(CC)S(=O)(=O)c1ccc2c(c1)N(CC(=O)Nc1ccc(C)cc1C)C(=O)C1CCCN21 (stereo unspecified),-0.6%,-4.0,·,0.3%,·,-15.7%
C[n+]1ccccc1/C=C/c1ccccc1Cl,-21.9%,-78.5*,-15.4%,-6.1%,?,22.4µM*
Cc1ccc(S(=O)(=O)SCCCSS(=O)(=O)c2ccc(C)cc2)cc1,3.98µM*,-3.7,?,-8.0%,·,·
Cc1occc1C(=O)Nc1cccc(-c2nc(CNC(=O)c3ccc4ccccc4n3)c(C)o2)c1,·,·,·,-8.1%,·,·
O=C(O)c1ccccc1SC1CC(=O)N(c2cccc3ccccc23)C1=O (stereo unspecified),-26.2%,-32.8,7.94µM*,-7.9%,2.9%,1.78µM*
COc1ccc(CNC(=O)CCNS(=O)(=O)c2ccc3c(c2)CCCC(=O)N3)cc1,7.9%,-6.1,·,-25.6%,·,-1.2%
COc1ccc(NC(=O)N2c3ccc(OC)cc3[C@@H](NC(C)=O)[C@H](C)[C@H]2c2ccccc2)cc1,·,17.8,·,·,·,·
CC[C@@]1(C(=O)OC)N[C@H](CN(C)C(=O)Nc2ccccc2)[C@@H]2C(=O)N(C)C(=O)[C@@H]21,-16.0%,-2.0,2.0%,4.47µM*,·,·
SMILES,Tb PYK inh,HCMV antiviral,RE007 growth inh,FMDV antiviral,FBPA Giardia inh,Sm TGR block
COCCNC(=O)c1ccc(C)c(NC(=O)C2=C(C)OCCS2)c1,7.2%,28.5,13.2%,13.8%,0.9%,-24.6%
CCOC(=O)c1ccc(N2C(=O)CC(N3CCN(Cc4ccccc4)CC3)C2=O)cc1 (stereo unspecified),1.4%,-17.5,-23.5%,-7.1%,7.3%,-32.4%
C[n+]1c(-c2ccccc2)cc2c(=Cc3ccccc3)c3ccccc3n21,-9.4%,-98.7*,?,3.55µM*,·,·
COc1cccc(C(C2=C(O)CC(C)(C)CC2=O)C2C(=O)CC(C)(C)CC2=O)c1 (stereo unspecified),-18.9%,-65.3*,-3.2%,-13.3%,7.9%,?
COc1ccc(NC(=O)C2(c3cccs3)CCOCC2)cc1,-0.5%,0.0,14.5%,-8.7%,6.7%,5.1%
COc1cccc2sc(NC(=O)c3ccc(S(=O)(=O)N4CCC(C)CC4)cc3)nc12,-7.3%,-15.2,·,?,·,1.9%
C/C(CC(=O)NCc1ccco1)=N\NC(=O)c1ccc(Cl)cc1Cl,1.5%,11.2,5.3%,-4.9%,·,-11.1%
O=C(Cc1csc(-c2ccccc2)n1)NCc1ccc(F)cc1,-0.9%,-9.8,-13.1%,13.3%,-1.4%,6.0%
COC(=O)C[C@H]1CC[C@@H](NC(=O)Nc2c(C)noc2C)[C@@H](CO)O1,·,-65.1*,-5.6%,-10.7%,·,·
CCOC(=O)/C=C/C(=O)OCC(=O)Nc1ccc(OC)c(Cl)c1,-2.3%,23.4,-3.1%,-11.0%,1.8%,17.8µM*
Cc1ccc(C)c(S(=O)(=O)Nc2ccc(O)c3ccccc23)c1,-6.2%,-22.3,-3.8%,2.3%,-15.9%,22.4µM*
Cc1noc(/C=C/N(C)C)c1S(=O)(=O)N1CCC(C(=O)O)CC1,-0.1%,-69.2*,1.0%,-15.2%,2.9%,5.4%
CC(=O)c1c(C)[nH]c(C(=O)OCC(=O)Nc2ccccc2Cl)c1C,-1.1%,-10.5,-7.2%,17.8µM*,0.6%,12.9%
COc1ccccc1CNC(=O)CCC1N=C2c3ccccc3N=C(SCc3ccc(Cl)cc3)N2C1=O (stereo unspecified),2.1%,-17.1,·,23.8%,·,5.5%
CN(C)c1nc2c(N)ncnc2n1C1OC(CO)C(O)C1O (stereo unspecified),-8.0%,-19.5,2.1%,-6.2%,·,·
